This is part of a sample that, as a whole, favours compounds with a hit. Of some 83,000 tested, about 20% had one in any assay.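 Compound tested at a single concentration for 48 hours in 96-well plates; a percent growth value below 10 was scored as active.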 Unmarked numbers belong to inactive results. The source made the active and inactive calls.
Experiments:
Assay in all cases: NCI-60 one-dose screen, 48 h (100 = growth as untreated, 0 = no growth, -100 = all killed)
Conditions in all cases: 10 µM unless noted
SR leukemia = system: SR leukemia
RPMI-8226 leukemia = system: RPMI-8226 leukemia
OVCAR-8 ovarian = system: OVCAR-8 ovarian
OVCAR-5 ovarian = system: OVCAR-5 ovarian
OVCAR-4 ovarian = system: OVCAR-4 ovarian
SK-OV-3 ovarian = system: SK-OV-3 ovarian
IGROV1 ovarian = system: IGROV1 ovarian
OVCAR-3 ovarian = system: OVCAR-3 ovarian
HS 578T breast = system: HS 578T breast
NCI/ADR-RES ovarian = system: NCI/ADR-RES ovarian
T-47D breast = system: T-47D breast
BT-549 breast = system: BT-549 breast
MDA-MB-435 melanoma = system: MDA-MB-435 melanoma
SW-620 colon = system: SW-620 colon
MCF7 breast = system: MCF7 breast
HCT-116 colon = system: HCT-116 colon
HCC-2998 colon = system: HCC-2998 colon
KM12 colon = system: KM12 colon

SMILES | growth (SR leukemia) | growth (RPMI-8226 leukemia) | growth (OVCAR-8 ovarian) | growth (OVCAR-5 ovarian) | growth (OVCAR-4 ovarian) | growth (SK-OV-3 ovarian) | growth (IGROV1 ovarian) | growth (OVCAR-3 ovarian) | growth (HS 578T breast) | growth (NCI/ADR-RES ovarian) | growth (T-47D breast) | growth (BT-549 breast) | growth (MDA-MB-435 melanoma) | growth (SW-620 colon) | growth (MCF7 breast) | growth (HCT-116 colon) | growth (HCC-2998 colon) | growth (KM12 colon)
O=C(c1c[nH]c2ccccc12)C(Sc1nc2ccccc2c(=O)[nH]1)c1ccccc1 (stereo unspecified) | 67.9% | 91.1% | 93.3% | 88% | 95.9% | 104% | 19.1% | 96.6% | 88.6% | 99.8% | 81% | 87.2% | 115% | 110% | 101% | 95.1% | 112% | 106%
CS(=O)(=O)N(c1cc(-c2ccc3ncnc(Nc4cccc(Cl)c4)c3c2)cnc1Cl)S(C)(=O)=O | 22.8% | -6.09% (active) | 23.8% | 12.1% | 43.3% | -11.1% (active) | -38.3% (active) | 11.1% | -3.12% (active) | 42.2% | -2.25% (active) | -8.61% (active) | 15.9% | 20.4% | 4.87% (active) | 12.1% | 23.9% | 21.3%
Clc1ccc([I+]c2ccc(Cl)cc2Cl)c(Cl)c1 | 22.8% | -25.7% (active) | -1.2% (active) | -25.9% (active) | 0.221% (active) | 96.7% | 39.7% | -75.5% (active) | 79% | 79.4% | -44.9% (active) | 7.13% (active) | 82.2% | -43.4% (active) | -30.9% (active) | -37.7% (active) | 58.3% | 39.3%
Cc1ccc2nc(SCn3nnc4ccccc4c3=O)[nH]c2c1 | 112% | 94.4% | 109% | 89.5% | 78.4% | 103% | 83.7% | 104% | 107% | 88.8% | 97% | 105% | 101% | 90.6% | 87.2% | 97.1% | 95.5% | 161%
CCCS(=O)(=O)c1nc(NC2CC2)cc(-c2ccc3c(ccn3C3CC(C)(C)NC(C)(C)C3)c2)n1 | -14.5% (active) | -32.6% (active) | -52.8% (active) | -15.2% (active) | -70.6% (active) | 92.6% | -51% (active) | -89.4% (active) | -11.4% (active) | 41.5% | -74.3% (active) | -35.7% (active) | 11.5% | -61.6% (active) | -80.5% (active) | -78.2% (active) | 1.29% (active) | 6.05% (active)
CC(=O)n1cc([C@H]2CC[C@H](c3cn(C(C)=O)c4ccccc34)c3c2[nH]c2ccccc32)c2ccccc21 | 93.9% | 50.8% | 89.5% | 102% | 77.7% | 80.4% | 58.3% | 76.3% | 106% | 80.7% | 50.8% | 95.2% | 93.1% | 90.3% | 63.7% | 63.9% | 87.3% | 64.4%
CCc1cccc(C)c1NC(=O)c1sc2nc3c(cc2c1N)C(=O)CCC3 | 2.24% (active) | 9.64% (active) | 27.9% | 29.2% | 76.3% | 10.4% | 30.7% | -26% (active) | 24.8% | 8.17% (active) | 24.4% | 46.8% | -27.5% (active) | 28.7% | 20.3% | 31.6% | 10.2% | 19%
Nc1c(C(=O)Nc2ccccc2)sc2nc3c(cc12)CN(Cc1ccccc1)CC3 | 55.6% | 79.6% | 74.8% | 78.5% | -14.7% (active) | 39.2% | 77.9% | 56.6% | 11.1% | 71% | 60.9% | 50.8% | 52.1% | 76.9% | 77.9% | 65.1% | 79.1% | 56.4%
Cc1cc(N/C=c2\sc3ncnn3c2=O)no1 | 74.8% | 92.5% | 101% | 108% | 106% | 105% | 94.4% | 95.8% | 98.9% | 99.1% | 96.1% | 104% | 97.6% | 98.8% | 86.1% | 95.1% | 96.9% | 84.3%
CCOC(=O)C(Cc1ccccc1)n1c(O)c(C=Nc2ccc(C(=O)OCCN(CC)CC)cc2)sc1=O (stereo unspecified) | 23.7% | 68% | 92.8% | 100% | 89.4% | 106% | 97.5% | 93% | 88.1% | 107% | 81.6% | 96.3% | 90.1% | 97.6% | 74.5% | 104% | 108% | 83.5%
COc1cc(NC(=O)c2cc3ccccc3nc2Nc2ccc(F)cc2)cc(OC)c1OC | 35.7% | 29.8% | 43.3% | 68.8% | 47.7% | 72.8% | 54.5% | 36.2% | 75.5% | 39.7% | 22.1% | 30.7% | 27% | 54.4% | 24.2% | 35.8% | 65.9% | 42.7%
CN(C)C/C=C/C(=O)Nc1cc2c(Nc3ccc(F)c(Cl)c3F)ncnc2cc1OCCOC(F)F | 14.8% | 11.4% | 26.6% | 26.6% | 16% | 0.142% (active) | -15.6% (active) | -15.4% (active) | -19.2% (active) | 20.1% | -1.23% (active) | 5.73% (active) | 5.61% (active) | 3.09% (active) | 20% | 2.2% (active) | 41.1% | 44.6%
O=C1CCCCN1CCCCC#Cc1ccccc1C#Cc1ccccn1 | 98.6% | 107% | 113% | 95.2% | 95.2% | 118% | -11.3% (active) | 104% | 118% | 92.2% | 92.9% | 117% | 98.1% | 103% | 109% | 106% | 88.5% | 111%
COc1ccc(/C=C\c2cc(OC)c(OC)c(OC)c2)c(NS(=O)(=O)c2ccc(C(C)(C)C)cc2)c1O | 16.4% | 27.9% | 21.9% | 32.4% | 28.2% | 31% | 38.5% | 0.435% (active) | 35.4% | 9.51% (active) | 72.2% | 37.7% | -17% (active) | 31.7% | 10.1% | 13.4% | 19.5% | 12.1%
COc1ccc(/C=C/C(=O)c2cc(OC)c(OC)c(OC)c2)cc1OCc1cn(Cc2ccc(F)cc2)nn1 | 3.34% (active) | 1.66% (active) | 15% | 50.4% | 43.4% | 76.6% | 85.9% | 21.7% | 82.6% | 16.5% | 50.4% | 25.7% | 5.55% (active) | 15.4% | 13% | 15% | 101% | 6.55% (active)
O=C(NNC(=S)Nc1ccccc1)c1ccccn1 | 9.67% (active) | 37.6% | 23.2% | 51.3% | 20.1% | 33.5% | 21.2% | 33.6% | 65.8% | 24.7% | 53.2% | 55.1% | 48.4% | 42.1% | 27.2% | 26.7% | 40.6% | 32.1%
CC/C=C\C[C@H](O)C/C=C1/C(=O)C(Cl)=C[C@@H]1C/C=C\CCCC(=O)OC | 1.41% (active) | -12.2% (active) | 1.69% (active) | -30% (active) | -47.3% (active) | 8.03% (active) | -12.6% (active) | -87.8% (active) | 35.2% | 14% | -16.9% (active) | -85.5% (active) | -43.7% (active) | -55.3% (active) | -71.2% (active) | -83.7% (active) | -92.1% (active) | -81.5% (active)

Source: PubChem BioAssay (NCI)
